Experimental findings from PubChem BioAssay AID651903 (Broad Institute, 2012) are described below.

About 1,100 (5%) of roughly 22,000 compounds were called active. The full list was thinned out, with actives kept by preference. A number with no mark means an inactive call. Cut-off read from the data, not from the text of the source: active = activity score above about 55%; inconclusive = no clear call, values can overlap the other calls; inactive = below that.

A short description of the assay: T. cruzi growth inside host cells – cell-based, plate reader, single point, set 2, primary screen (AID 651903).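 Note: parasites and compound incubated about four days before reading; 0% = median of neutral control wells.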 To be noted: intracellular Trypanosoma cruzi in host cells, at 5.01 µM, stronger effect = higher value.
`C[C@H](CO)N1C[C@H](C)[C@H](CN(C)C(=O)Nc2ccc(C(F)(F)F)cc2)Oc2ccc(NC(=O)C3CC3)cc2C1=O`: the activity score (inhibition) is -9.99%.
`C[C@H](CO)N1C[C@H](C)[C@H](CN(C)S(C)(=O)=O)Oc2c(NC(=O)c3ccc(-c4nccs4)cc3)cccc2C1=O`: the activity score (inhibition) is 9.35%.
Next, `C[C@H]1CN([C@@H](C)CO)C(=O)c2cccc(NC(=O)CCCCCC(=O)Nc3ccccc3N)c2O[C@H]1CN(C)C(=O)Nc1ccccc1`: -8.85%.
The value for `C[C@H]1CN([C@@H](C)CO)C(=O)c2cccc(NS(=O)(=O)c3ccccc3)c2O[C@@H]1CN(C)C(=O)Nc1ccc(C(F)(F)F)cc1` was 34.3%; that for `O=C(N/N=C/c1ccc(O)cc1Br)c1ccccc1O` was -10.3%.
For `C[C@H](CO)N1C[C@H](C)[C@@H](CN(C)Cc2ccccc2C(F)(F)F)OCc2cn(nn2)CCCC1=O`, the activity score (inhibition) is -23.6%.
`C[C@H](CO)N1C[C@H](C)[C@H](CN(C)Cc2ccc(C(=O)Nc3ccccc3N)cc2)Oc2ccc(NC(=O)Nc3ccccc3)cc2CC1=O`: the activity score (inhibition) is 48.5%.
The value for `C[C@H]1CN([C@@H](C)CO)C(=O)c2cccc(NC(=O)c3ccc(-c4nccs4)cc3)c2O[C@H]1CN(C)Cc1ccc(C(=O)O)cc1` was -0.442%.
As to `C[C@H]1CN([C@@H](C)CO)C(=O)c2cccc(NS(C)(=O)=O)c2O[C@@H]1CN(C)C(=O)Nc1ccc(F)cc1`, the activity score (inhibition) is -4.72%.
Next, `C[C@H](CO)N1C[C@H](C)[C@@H](CN(C)Cc2ccc(C(=O)Nc3ccccc3N)cc2)Oc2c(NC(=O)c3ccc(-c4nccs4)cc3)cccc2C1=O`: 64% (active); `COc1ccc(NC(=O)Nc2ccc3c(c2)CC(=O)N([C@@H](C)CO)C[C@H](C)[C@@H](CN(C)CC2CCCCC2)O3)cc1`: -4.28%.
Next, `CC(C)NC(=O)Nc1ccc2c(c1)CC(=O)N([C@H](C)CO)C[C@@H](C)[C@@H](CN(C)Cc1ccc(C(=O)Nc3ccccc3N)cc1)O2`: 52.3%.
Next, `C[C@@H]1CN([C@H](C)CO)C(=O)c2cccc(NC(=O)Nc3cccc4ccccc34)c2O[C@@H]1CN(C)C(=O)Nc1cccc2ccccc12`: 4.54%.
With `C[C@H](CO)N1C[C@H](C)[C@H](CN(C)C(=O)Nc2ccc(C(F)(F)F)cc2)Oc2c(NC(=O)c3ccncc3)cccc2C1=O`, the activity score (inhibition) is 72.4% (active).
The value for `C[C@@H]1CN([C@@H](C)CO)C(=O)Cc2cc(NC(=O)C3CCCCC3)ccc2O[C@@H]1CN(C)CC1CCCCC1` was -4.58%.
As for `C[C@H]1CN([C@@H](C)CO)C(=O)Cc2cc(NC(=O)Nc3cccc4ccccc34)ccc2O[C@@H]1CN(C)S(C)(=O)=O`, the activity score (inhibition) is -12.5%.
Take `C[C@H](CO)N1C[C@H](C)[C@@H](CN(C)C(=O)Nc2ccccc2)Oc2c(NC(=O)CCCCCC(=O)Nc3ccccc3N)cccc2C1=O`: the activity score (inhibition) was -11.7%.
Next, `C[C@@H]1CN([C@H](C)CO)C(=O)c2cc(NC(=O)Nc3ccc4c(c3)OCO4)ccc2O[C@@H]1CN(C)Cc1ccc(C(F)(F)F)cc1`: 2.66%; `C[C@H](CO)N1C[C@H](C)[C@H](CN(C)Cc2ccc(C(=O)Nc3ccccc3N)cc2)Oc2ccc(NS(C)(=O)=O)cc2C1=O`: 16%; `COc1ccc(S(=O)(=O)Nc2ccc3c(c2)C(=O)N([C@H](C)CO)C[C@H](C)[C@@H](CN(C)Cc2ccc(-c4ccccc4)cc2)O3)cc1`: 55.9% (active).
Regarding `C[C@@H]1CCCCO[C@H](CN(C)C(=O)c2ccccc2)[C@@H](C)CN([C@H](C)CO)C(=O)c2cc(NC(=O)c3ccccc3)ccc2O1`, the activity score (inhibition) was -16.9%.
The value for `C[C@H](CO)N1C[C@H](C)[C@H](CN(C)Cc2ccc(C(F)(F)F)cc2)Oc2ccc(N(C)C)cc2CC1=O` was 50.9%.
Take `C[C@H]1CN([C@@H](C)CO)C(=O)c2cccc(NC(=O)c3ccc(-c4nccs4)cc3)c2O[C@@H]1CN(C)C(=O)Nc1ccc(C(F)(F)F)cc1`: the activity score (inhibition) is -8.3%.
The value for `C[C@@H]1CN([C@H](C)CO)C(=O)c2cccc(NC(=O)Nc3ccc(F)cc3)c2O[C@@H]1CN(C)C(=O)Nc1ccc(C(F)(F)F)cc1` was -4.83%; that for `C[C@@H]1CN([C@@H](C)CO)C(=O)c2cc(NS(=O)(=O)c3ccc(Cl)cc3)ccc2O[C@H]1CN(C)S(=O)(=O)c1cn(C)cn1` was -11.5%; that for `C[C@@H]1CN([C@H](C)CO)C(=O)c2cc(NC(=O)Cn3cnnn3)ccc2O[C@@H]1CN(C)Cc1ccc(C(F)(F)F)cc1` was -1.8%.
The value for `C[C@@H]1CN([C@@H](C)CO)C(=O)c2cccc(NC(=O)CCCCCC(=O)Nc3ccccc3N)c2O[C@H]1CN(C)C(=O)Nc1cccc2ccccc12` was 0.294%; that for `C[C@H](CO)N1C[C@H](C)[C@H](CN(C)C(=O)Nc2ccc3c(c2)OCO3)Oc2ncc(C#Cc3cccc(F)c3)cc2C1=O` was 25.3%; that for `C[C@H]1CN([C@@H](C)CO)C(=O)Cc2cc(NC(=O)Nc3ccc(C(F)(F)F)cc3)ccc2O[C@@H]1CN(C)S(=O)(=O)c1ccc(Cl)cc1` was -15.1%.
Next, `C[C@@H]1CN([C@H](C)CO)C(=O)Cc2cc(NC(=O)Nc3ccc4c(c3)OCO4)ccc2O[C@@H]1CN(C)Cc1ccc(C(=O)Nc2ccccc2N)cc1`: 63.9% (active).
Regarding `C[C@@H]1CN([C@@H](C)CO)C(=O)c2cc(NC(=O)Nc3ccccc3)ccc2O[C@H]1CN(C)C(=O)Nc1ccc(F)cc1`, the activity score (inhibition) is -1.8%.
Next, `COc1ccc(S(=O)(=O)Nc2ccc3c(c2)C(=O)N([C@H](C)CO)C[C@@H](C)[C@@H](CN(C)Cc2ccccc2)O3)cc1`: -14.1%.
The value for `C[C@@H]1CN([C@@H](C)CO)C(=O)c2cccc(NC(=O)c3cnccn3)c2O[C@H]1CN(C)Cc1ccc(C(=O)O)cc1` was 2.36%; that for `Cc1ccc(S(=O)(=O)N(C)C[C@H]2Oc3ccc(NS(=O)(=O)c4ccccc4)cc3CC(=O)N([C@@H](C)CO)C[C@H]2C)cc1` was 57.7% (active).
Next, `COc1ccc(S(=O)(=O)Nc2cccc3c2O[C@H](CN(C)S(=O)(=O)c2ccc(OC)cc2)[C@@H](C)CN([C@H](C)CO)C3=O)cc1`: 8.53%; `C[C@H]1CN([C@@H](C)CO)C(=O)c2cc(NC(=O)Nc3ccc4c(c3)OCO4)ccc2O[C@@H]1CN(C)CC1CCCCC1`: 8.83%; `Cc1ccc(S(=O)(=O)N(C)C[C@@H]2Oc3ccc(NC(=O)Cc4ccccc4)cc3CC(=O)N([C@H](C)CO)C[C@H]2C)cc1`: 4.53%.
Regarding `C[C@@H]1CN([C@H](C)CO)C(=O)c2cccc(NC(=O)CCCCCC(=O)Nc3ccccc3N)c2O[C@H]1CN(C)CC1CCCCC1`, the activity score (inhibition) is 62.4% (active).
Next, `C[C@@H]1CN([C@H](C)CO)C(=O)c2cc(NC(=O)c3ccncc3)ccc2O[C@H]1CN(C)C(=O)Nc1ccc(C(F)(F)F)cc1`: 1.32%.
Next, `C[C@H]1CN([C@@H](C)CO)C(=O)Cc2cc(NS(=O)(=O)c3ccccc3)ccc2O[C@H]1CN(C)Cc1ccc(C(=O)Nc2ccccc2N)cc1`: 69.5% (active).
Take `O=C(O)c1cccc(/C=N/NC(=O)c2cccc(C(=O)NO)c2)c1`: the activity score (inhibition) is -15.8%.
Next, `C[C@@H]1CN([C@H](C)CO)C(=O)CCCn2cc(nn2)CO[C@H]1CN(C)S(C)(=O)=O`: -20.6%.
The value for `Cc1cccc(S(=O)(=O)N(C)C[C@@H]2OCc3cnnn3CCCC(=O)N([C@H](C)CO)C[C@@H]2C)c1` was 5.66%; that for `C[C@H](CO)N1C[C@H](C)[C@@H](CN(C)Cc2ccc(C(F)(F)F)cc2)Oc2ccc(NC(=O)CCC(F)(F)F)cc2C1=O` was 7.64%; that for `C[C@@H]1CN([C@@H](C)CO)C(=O)c2cccc(NC(=O)c3ccc(-c4nccs4)cc3)c2O[C@H]1CN(C)Cc1ccc(Cl)c(Cl)c1` was 85.3% (active).
The value for `C[C@@H]1CN([C@@H](C)CO)C(=O)Cc2cc(NC(=O)Nc3ccc4c(c3)OCO4)ccc2O[C@@H]1CN(C)CC1CCCCC1` was 78.2% (active).
For the compound `C[C@H]1CN([C@@H](C)CO)C(=O)c2cccc(NC(=O)Nc3ccc(C(F)(F)F)cc3)c2O[C@@H]1CN(C)Cc1ccccc1`, the activity score (inhibition) is 8.46%.
The value for `C[C@@H]1CN([C@H](C)CO)C(=O)c2cccc(NC(=O)c3nc4ccccc4s3)c2O[C@H]1CN(C)Cc1ccccc1` was 32.1%; that for `COc1ccc(S(=O)(=O)Nc2ccc3c(c2)C(=O)N([C@H](C)CO)C[C@H](C)[C@H](CN(C)Cc2ccc(C(F)(F)F)cc2)O3)cc1` was 24.5%; that for `C[C@H]1CN([C@@H](C)CO)C(=O)Cc2cc(NC(=O)Nc3ccc4c(c3)OCO4)ccc2O[C@H]1CN(C)Cc1ccc(C(=O)Nc2ccccc2N)cc1` was 62.8% (active).
In the case of `C[C@@H]1CN([C@H](C)CO)C(=O)c2cc(NC(=O)CCCCCC(=O)Nc3ccccc3N)ccc2O[C@@H]1CN(C)S(=O)(=O)c1ccc(Cl)cc1`, the activity score (inhibition) was 15.5%.
The value for `C[C@@H]1CN([C@@H](C)CO)C(=O)Cc2cc(NC(=O)C3CCCCC3)ccc2O[C@@H]1CN(C)Cc1ccc(-c2ccccc2)cc1` was 43.3%; that for `C[C@@H]1CN([C@H](C)CO)C(=O)Cc2cc(NC(=O)Nc3ccc4c(c3)OCO4)ccc2O[C@H]1CN(C)Cc1ccc(C(=O)O)cc1` was -10.7%.
Turning to `COc1ccc(S(=O)(=O)N(C)C[C@H]2Oc3ccc(NS(=O)(=O)c4ccc(F)cc4)cc3C(=O)N([C@H](C)CO)C[C@H]2C)cc1`, the activity score (inhibition) is 6.09%.
The value for `COc1cccc(-c2cnc3c(c2)C(=O)N([C@H](C)CO)C[C@H](C)[C@H](CN(C)C(=O)NC(C)C)O3)c1` was 3.35%; that for `C[C@@H]1CN([C@H](C)CO)C(=O)Cc2cc(NC(=O)Cc3ccccc3)ccc2O[C@@H]1CN(C)Cc1ccccc1` was 5.2%.
The value for `C[C@@H]1CN([C@H](C)CO)C(=O)c2cc(NC(=O)Nc3ccc(C(F)(F)F)cc3)ccc2O[C@H]1CN(C)C(=O)Nc1ccccc1` was 4.44%; that for `C[C@@H]1CN([C@H](C)CO)C(=O)c2cccc(NC(=O)Nc3ccc(C(F)(F)F)cc3)c2O[C@H]1CN(C)S(=O)(=O)c1ccc(Cl)cc1` was 36.7%.
